Consider eight compounds from PubChem BioAssay (Tox21).

A short description of assay [1]: Nuclear factor erythroid 2-related factor 2/antioxidant responsive element (Nrf2/ARE) small molecule agonists: qHTS cell viability counter screen in human keratinocytes (AID 1919968; active = well fitted curve in the direction sought with a large enough effect in the repeat runs; an effect the other way counts as inactive or inconclusive; note: nearly all actives have a fitted effect of over 55% in size). Summed up:
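KeratinoSens cells (HaCaT keratinocytes stably carrying an ARE-luciferase reporter) were seeded at 1,500 cells/well and rested 5 h at 37 C/5% CO2. They were then exposed to compounds in DMSO for 23 h. Viability was read by CellTiter-Fluor fluorescence after 1 h.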

Assay [2] in a line: Nuclear factor erythroid 2-related factor 2/antioxidant responsive element (Nrf2/ARE) small molecule agonists: luciferase reporter gene qHTS assay in human keratinocytes (AID 1919969). Note: nearly all actives have a fitted effect of over 35% in size. Note: potency is the fitted concentration of half-maximal effect.
For assay [3], the target named is Gonadotropin-releasing hormone receptor (Homo sapiens) (UniProt P30968). Nature of the assay: Human gonadotropin-releasing hormone receptor (GnRHR) small molecule agonists, calcium flux assay in GnRHR-HEK293 cells (AID 1920063). Note: nearly all actives have a fitted effect of over 35% in size. Summed up:
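HEK293 cells stably expressing human GnRHR were plated 18 h at 37 °C, loaded with calcium dye 1 h at 37 °C, then given compound in agonist mode; fluorescence (Ex/Em 480/540) read kinetically for 3 min at 1 s intervals.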

Assay [4] deals with KiSS-1 receptor (Homo sapiens) (UniProt Q969F8). Kind of assay: Human kisspeptin (KISS1R) small molecule agonists, calcium flux assay in KISS1R-HEK293 cells (AID 1920064; active = well fitted curve in the direction sought with a large enough effect in the repeat runs; an effect the other way counts as inactive or inconclusive). The gist of the method:
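HEK293 cells stably expressing human KISS1R were plated 18 h at 37 °C, loaded with calcium dye for 1 h at 37 °C, then given compound by pin tool. Fluorescence (Ex/Em 480/540) was read kinetically for 3 min.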

Assay [5] can be described thus: G protein-coupled receptor (GPCR) small molecule agonists, calcium flux assay: HEK293 wild type cell line counter screen (AID 1920065). The gist of the method:
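Cells were plated and cultured 18 h at 37 C/5% CO2, then loaded with calcium dye for 1 h at 37 C. Compounds in DMSO were pin-transferred in agonist mode, and fluorescence (Ex/Em 480/540) was read kinetically for 3 min at 1 s intervals.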

Assay [6] is described as follows: p53 small molecule agonists, cell-based qHTS assay with human liver microsomes (AID 1963577).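 Note: p53 response element beta-lactamase reporter cells with liver microsomes plus NADPH.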 The gist of the method: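 Metabolically competent format: test substances, human liver microsomes and NADPH (both 0.5 mg/mL final) incubated with p53RE-bla cells 16 h at 37 C. Beta-lactamase reporter signal then quantified by fluorescence.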
Assay [7] in a line: p53 small molecule agonists, cell-based qHTS assay with rat liver microsomes (AID 1963578). Note: potency is the fitted concentration of half-maximal effect. Summed up:
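Each plate received p53RE-bla cells, then compound, then rat liver microsomes and NADPH (both 0.5 mg/mL final). Plates were held 16 h at 37 C, and beta-lactamase activity was detected with LiveBLAzer over 2 h.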

Assay [8] in a line: p53 small molecule agonists, cell-based qHTS assay with human liver microsomes: qHTS cell viability counter screen (AID 1963579). Note: nearly all actives have a fitted effect of over 45% in size. Summed up: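 Tox21 library compounds, delivered from DMSO stocks, were tested on p53RE-bla cells together with 0.5 mg/mL human liver microsomes and 0.5 mg/mL NADPH (final) over 16 h at 37 C; CellTiter-Glo luminescence served as the cytotoxicity measure.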

Assay [9] can be described thus: p53 small molecule agonists, cell-based qHTS assay with rat liver microsomes: qHTS cell viability counter screen (AID 1963580). Note: nearly all actives have a fitted effect of over 45% in size. Summed up: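 In HCT-116 cells carrying a p53 response element-bla reporter, compounds were metabolically activated in situ by rat liver microsomes with NADPH over 16 h. Cell ATP content then served as the cytotoxicity measure.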
Assay [10] can be described thus: p53 small molecule agonists, cell-based qHTS assay: qHTS cell viability counter screen (AID 1963581). Note: nearly all actives have a fitted effect of over 45% in size. Note: potency is the fitted concentration of half-maximal effect. The gist of the method:
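p53RE-bla HCT-116 cells were exposed to compounds for 16 h at 37 C; after the beta-lactamase FRET read in the same wells, CellTiter-Glo was added and luminescence (intracellular ATP) read after 30 min at room temperature.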

Assay [11] in a line: p53 small molecule agonists, cell-based qHTS assay (AID 1963582; active = well fitted activation curve with a large enough effect in the signal ratio in the repeat runs, not every such curve was filed as active; the % refers to the signal ratio). Summed up:
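p53RE-bla beta-lactamase reporter cells rested 5 h at 37 C/5% CO2, then received compounds in DMSO by pin transfer and were incubated 16 h at 37 C. LiveBLAzer B/G FRET substrate was loaded for 2 h at room temperature before fluorescence reading.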

A short description of assay [12]: cAMP Responsive Elements (CRE) small molecule agonists, cell-based qHTS assay (AID 1963590). The gist of the method:
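CRE-bla HEK 293T cells in DMEM with 10% dialyzed FBS, NEAA, pyruvate and 25 mM HEPES were plated 18 h at 37 C/5% CO2, then exposed to compounds in DMSO for 3 h before LiveBLAzer B/G FRET substrate addition.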

Assay [13] in a line: cAMP Responsive Elements (CRE) small molecule antagonists, cell-based qHTS assay (AID 1963591; active = well fitted inhibition curve with a large enough effect in the signal ratio in the repeat runs, not every such curve was filed as active; the % refers to the signal ratio). The gist of the method: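 CRE-bla HEK293T cells were plated 18 h at 37 °C/5% CO2, pinned with compound in DMSO, then stimulated with NKH477 at 0.25 uM final for 3 h. LiveBLAzer B/G FRET substrate was added and plates incubated 2 h at room temperature.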
Assay [14] has as its target Beta-2 adrenergic receptor (Homo sapiens) (UniProt P07550). Kind of assay: Adrenergic beta2 receptor (ADRB2) small molecule antagonists, cell-based qHTS assay (AID 1963592). Note: series mostly up to about 92 µM; nearly all actives have a fitted effect of over 50% in size. Summed up: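 Cells (CHO, stable ADRB2 overexpression) incubated 18-20hr at 37C; compounds added from DMSO; agonist mix (1nM isoproterenol, 100uM IBMX, 25uM Ro-20-1724) added; 0.5hr RT; d2-cAMP and anti-cAMP-cryptate added; 1hr RT; 665/615 nm read.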

Assay [15] concerns the target D(2) dopamine receptor (Homo sapiens) (UniProt P14416). Kind of assay: Dopamine D2 receptor (DRD2) small molecule agonists, cell-based qHTS assay (AID 1963594). Note: nearly all actives have a fitted effect of over 35% in size. The gist of the method: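 HEK293 cells stably expressing DRD2 were cultured 24 h at 37 C, then given Ro20-1724 (0.1 mM final) and compounds for 10 min at room temperature. NKH477 (200nM) was then added for 30 min. cAMP was read by HTRF.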

For assay [16] the target is unchanged. Kind of assay: Dopamine D2 receptor (DRD2) small molecule antagonists, cell-based qHTS assay (AID 1963595; active = well fitted inhibition curve with a large enough effect in the signal ratio in the repeat runs, with a control signal flat; the % refers to the signal ratio). Summed up: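 Cells were plated and grown for 24 h at 37 °C. Ro20-1724 (0.1 mM final) went in first, then compound for 10 min. NKH477 (200 nM) with quinpirole (12 nM) followed for 30 min at RT, then HTRF detection reagents for 1 h.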
For assay [17], the target named is 5-hydroxytryptamine receptor 2A (Homo sapiens) (UniProt P28223). Kind of assay: 5-hydroxytryptamine receptor 2A (HTR2A) small molecule antagonists, cell-based qHTS assay (AID 1963586). Note: nearly all actives have a fitted effect of over 45% in size. Note: potency is the fitted concentration of half-maximal effect. Summed up:
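Antagonist-mode intracellular calcium assay: DOI (4 nM) added after 5 min compound pre-incubation at room temperature to dye-loaded HTR2A-CHO cells. Fluorescence followed for 3 min, sampled every second.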

Assay [18] shares this target. Kind of assay: 5-hydroxytryptamine receptor 2A (HTR2A) small molecule agonists, cell-based qHTS assay (AID 1963587). Note: nearly all actives have a fitted effect of over 30% in size. The gist of the method:
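HTR2A-CHO cells, plated 18 h at 37 C/5% CO2, dye-loaded 1 h at 37 C; compounds in DMSO added by pin tool (agonist mode). Intracellular calcium flux read as kinetic fluorescence on FDSS over 2 min at 1 s intervals.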

The target of assay [19] is Muscarinic acetylcholine receptor M1 (Homo sapiens) (UniProt P11229). Nature of the assay: Cholinergic receptor muscarinic 1 (CHRM1) small molecule antagonists, cell-based qHTS assay (AID 1963588). Note: nearly all actives have a fitted effect of over 40% in size. Note: potency is the fitted concentration of half-maximal effect. The gist of the method:
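CHRM1-CHO calcium-flux assay, antagonist mode. Cells were seeded 18 h, dye-loaded 1 h at 37 C and given compound for 5 min at RT, then acetylcholine was added at 50nM. FDSS fluorescence was read 3 min; 15 concentrations, three runs.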

The target is the same in assay [20]. Nature of the assay: Cholinergic receptor muscarinic 1 (CHRM1) small molecule agonists, cell-based qHTS assay (AID 1963589). Note: nearly all actives have a fitted effect of over 35% in size. Summed up:
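CHO cells stably expressing human CHRM1, seeded 18 h at 37 C/5% CO2, dye-loaded 1 h at 37 C, then given compound in agonist mode; intracellular calcium fluorescence read kinetically at 1 s intervals. Fifteen concentrations, three independent runs.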

Results filed as inconclusive are left out. The source holds several records for some structures; these can differ, active in one and inactive in another. The source made the active and inactive calls. Unless noted, calls come from the whole dose curve.

Beta-2 adrenergic receptor (Homo sapiens), sequence (P07550 whole entry, looked up): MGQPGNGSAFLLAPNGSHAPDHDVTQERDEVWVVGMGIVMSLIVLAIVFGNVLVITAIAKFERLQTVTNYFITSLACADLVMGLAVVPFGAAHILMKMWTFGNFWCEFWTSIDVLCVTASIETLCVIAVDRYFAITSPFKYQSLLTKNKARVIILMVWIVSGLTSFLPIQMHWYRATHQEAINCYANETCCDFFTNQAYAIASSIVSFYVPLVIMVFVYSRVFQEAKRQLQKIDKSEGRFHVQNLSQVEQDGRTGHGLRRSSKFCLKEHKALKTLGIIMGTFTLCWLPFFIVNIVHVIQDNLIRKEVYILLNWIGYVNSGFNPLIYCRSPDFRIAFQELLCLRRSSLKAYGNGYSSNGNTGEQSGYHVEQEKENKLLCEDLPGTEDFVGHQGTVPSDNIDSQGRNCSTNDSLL
D(2) dopamine receptor (Homo sapiens), sequence (P14416 whole entry, looked up): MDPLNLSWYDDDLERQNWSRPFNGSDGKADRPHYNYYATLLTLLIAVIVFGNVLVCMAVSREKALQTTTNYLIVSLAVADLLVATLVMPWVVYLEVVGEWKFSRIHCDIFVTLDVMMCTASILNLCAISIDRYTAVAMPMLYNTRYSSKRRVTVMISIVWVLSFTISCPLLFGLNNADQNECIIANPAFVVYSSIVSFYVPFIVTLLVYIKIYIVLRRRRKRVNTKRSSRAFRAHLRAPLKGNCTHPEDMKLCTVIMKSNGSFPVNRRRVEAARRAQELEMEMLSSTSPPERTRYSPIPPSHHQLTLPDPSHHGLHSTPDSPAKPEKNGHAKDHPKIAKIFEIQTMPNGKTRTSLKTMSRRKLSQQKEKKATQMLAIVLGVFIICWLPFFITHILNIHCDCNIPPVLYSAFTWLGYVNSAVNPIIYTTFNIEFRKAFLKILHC
5-hydroxytryptamine receptor 2A (Homo sapiens), sequence (P28223 whole entry, looked up): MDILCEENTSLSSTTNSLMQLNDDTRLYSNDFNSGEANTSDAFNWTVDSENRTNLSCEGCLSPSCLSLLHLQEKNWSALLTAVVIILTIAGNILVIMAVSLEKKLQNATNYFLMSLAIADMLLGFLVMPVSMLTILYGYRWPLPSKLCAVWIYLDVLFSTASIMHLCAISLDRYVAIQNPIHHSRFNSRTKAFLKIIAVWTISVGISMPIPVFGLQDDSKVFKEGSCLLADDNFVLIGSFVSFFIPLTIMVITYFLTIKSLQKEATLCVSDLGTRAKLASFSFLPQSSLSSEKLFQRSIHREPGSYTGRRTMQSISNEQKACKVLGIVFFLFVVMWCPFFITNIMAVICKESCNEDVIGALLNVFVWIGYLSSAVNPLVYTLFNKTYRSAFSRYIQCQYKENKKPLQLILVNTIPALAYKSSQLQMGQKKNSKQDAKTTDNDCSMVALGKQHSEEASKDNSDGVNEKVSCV
KiSS-1 receptor (Homo sapiens), sequence (Q969F8 whole entry, looked up): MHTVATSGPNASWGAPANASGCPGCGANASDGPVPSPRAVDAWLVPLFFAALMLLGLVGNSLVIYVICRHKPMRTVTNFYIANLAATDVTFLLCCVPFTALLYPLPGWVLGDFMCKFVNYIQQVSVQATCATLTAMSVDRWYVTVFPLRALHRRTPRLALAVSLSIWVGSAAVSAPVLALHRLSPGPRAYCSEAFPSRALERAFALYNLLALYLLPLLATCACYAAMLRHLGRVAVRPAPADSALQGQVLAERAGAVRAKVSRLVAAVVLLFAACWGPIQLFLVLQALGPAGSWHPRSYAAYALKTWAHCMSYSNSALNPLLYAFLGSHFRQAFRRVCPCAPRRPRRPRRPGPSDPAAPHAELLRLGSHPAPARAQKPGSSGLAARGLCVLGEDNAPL
Muscarinic acetylcholine receptor M1 (Homo sapiens), sequence (P11229 whole entry, looked up): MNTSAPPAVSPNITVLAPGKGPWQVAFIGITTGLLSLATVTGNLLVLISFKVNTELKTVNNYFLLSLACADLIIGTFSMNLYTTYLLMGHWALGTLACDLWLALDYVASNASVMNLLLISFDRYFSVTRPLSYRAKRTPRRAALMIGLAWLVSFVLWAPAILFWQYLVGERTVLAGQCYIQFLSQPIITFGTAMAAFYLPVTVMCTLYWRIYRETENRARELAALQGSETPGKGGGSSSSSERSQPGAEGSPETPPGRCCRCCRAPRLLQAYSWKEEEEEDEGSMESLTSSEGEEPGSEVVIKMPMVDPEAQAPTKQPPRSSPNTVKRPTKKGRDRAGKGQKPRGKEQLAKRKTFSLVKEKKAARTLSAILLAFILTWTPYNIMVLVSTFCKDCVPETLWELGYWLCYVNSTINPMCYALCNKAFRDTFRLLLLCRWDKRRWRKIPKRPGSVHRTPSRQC
Gonadotropin-releasing hormone receptor (Homo sapiens), sequence (P30968 whole entry, looked up): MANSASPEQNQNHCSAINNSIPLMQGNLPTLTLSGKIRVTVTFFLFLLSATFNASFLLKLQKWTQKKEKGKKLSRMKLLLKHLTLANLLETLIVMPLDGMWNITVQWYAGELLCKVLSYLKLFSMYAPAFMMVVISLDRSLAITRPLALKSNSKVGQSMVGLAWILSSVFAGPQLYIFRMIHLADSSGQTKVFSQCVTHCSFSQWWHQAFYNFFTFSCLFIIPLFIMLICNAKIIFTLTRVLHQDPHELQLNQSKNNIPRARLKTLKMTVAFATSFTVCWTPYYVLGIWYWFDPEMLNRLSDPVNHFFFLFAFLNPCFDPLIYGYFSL

As for `O=P1(N(CCCl)CCCl)NCCCO1` (centres undefined), the Potency result in [1], in assay [2], in assay [3], in assay [4], in assay [5] and in assay [6] was “inactive” throughout. Moreover, the Potency entry in assay [7], in [8], in assay [9], in assay [10], in [11] and in assay [12] was “inactive” throughout. In addition, the Potency entry in assay [13], in assay [14], in assay [15] and in assay [16] was “inactive” throughout.

With `CN(C)c1ccc(N(C)C)cc1`, the Potency result in assay [1], in [3], in assay [4], in assay [5], in assay [6] and in [7] was “inactive” in each case. Further, the Potency result in assay [8], in assay [9], in assay [17], in assay [18], in assay [19] and in assay [20] was “inactive” each time. Moreover, the Potency entry in [12] is “inactive”. Besides, the Potency in assay [2] is 54.6 µM (active); in assay [10], 0.365 µM (active).

As to `CC(C)(C)OOC(=O)c1ccccc1`, the Potency result in assay [1], in assay [2], in assay [3], in [4], in [5] and in [6] was “inactive” in each case. The Potency result in assay [7], in assay [8], in assay [9], in assay [10], in assay [11] and in [18] was “inactive” throughout. The Potency result in assay [20], in [12], in [13], in assay [14] and in assay [16] was “inactive” each time. Further, the Potency in assay [19] is 13.3 µM (active) and inactive.

Consider `CS(=O)(=O)NC(=O)c1cc(Oc2ccc(C(F)(F)F)cc2Cl)ccc1[N+](=O)[O-]`, for which the Potency result in assay [1], in assay [2], in assay [3], in assay [4], in [5] and in assay [6] was “inactive” in each case. In addition, the Potency entry in [7], in assay [8], in [9], in [10], in assay [11] and in [19] was “inactive” each time. Moreover, the Potency entry in assay [20], in assay [12], in assay [13], in [14], in assay [15] and in assay [16] was “inactive” each time.

As to `O=C(O)C(Cl)(Cl)Cl`, the Potency entry in [1], in assay [2], in [3], in assay [4], in assay [5] and in [6] was “inactive” throughout. Also, the Potency result in assay [7], in [8], in assay [9], in assay [10], in [11] and in assay [12] was “inactive” throughout. Also, the Potency entry in [13], in [14], in assay [15] and in assay [16] was “inactive” each time.

As to `CNC(=O)Oc1cccc2ccccc12`, the Potency entry in [1], in [2], in assay [3], in assay [4], in [5] and in assay [6] was “inactive” in each case. Also, the Potency entry in [8], in assay [9], in assay [10], in [11], in [18] and in [19] was “inactive” each time. In addition, the Potency entry in assay [20], in [12], in [13], in assay [14], in assay [15] and in assay [16] was “inactive” in each case. The Potency in [7] was 32.4 µM (active).

Take `COc1ccc(O)c(C(C)(C)C)c1`: the Potency entry in assay [1], in assay [3], in assay [4], in assay [5], in assay [6] and in [7] was “inactive” each time. For the same compound, the Potency result in [8], in assay [9], in assay [10], in assay [11], in assay [19] and in [20] was “inactive” each time. Moreover, the Potency result in assay [13], in [14], in assay [15] and in [16] was “inactive” throughout. Moreover, the Potency is 68.7 µM (active) in assay [2]; 23.7 µM (active) and inactive in assay [17].

Turning to `CCCOC(=O)c1ccccc1C(=O)OCCC`, the Potency entry in [1], in assay [2], in assay [3], in assay [4], in [5] and in [6] was “inactive” each time. For the same compound, the Potency entry in [7], in [8], in assay [9], in [10], in [17] and in assay [18] was “inactive” throughout. Besides, the Potency result in assay [19], in assay [20], in assay [12], in [13], in assay [14] and in assay [15] was “inactive” each time. The Potency result in assay [16] was “inactive”.
